# Screens from PubChem.
# In the library only some 6.5% were active in any assay of this set; here they are far more common.
# HCMV inh: inhibitors of human cytomegalovirus; HFF cells, HCMV-luciferase reporter, 72 h; hits give low values; activity change, negative = inhibition, % at 57.5 µM; hit rate 4.5% among 410,000; AID 1259415; in the data active = activity change below about -60%; inconclusive = no clear call, values can overlap the other calls; inactive = above about -39%
#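 Inhibition of viral replication was scored as loss of reporter luminescence in HFFs infected with HCMV-luciferase (MOI 1 PFU/cell) for 72 h; compounds tested at 2 doses, normalized to buffer and Salinomycin controls.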
# Vaccinia Venus: vaccinia inhibition (Venus reporter). Vaccinia virus Venus reporter expression, fluorescence. Potency, µM (series often up to 36.5 µM), for inactives: at the highest dose activity change, negative = inhibition, most hits filed as inhibitors. hit rate 0.46% among 330,000; calls by dose curve; tested in A549 cells; also: potency is read from the fitted curve at half-maximal effect; nearly all actives have a fitted effect of over 30% in size
# LASV entry inh: Lassa virus entry inhibition; Lassa virus pseudotype entry inhibition, cell reporter; Potency, µM (titrated, usually from 37.9 µM), without a hit: top-dose activity change, negative = inhibition, hits mostly inhibitors; hit rate 1.2% among 300,000; calls by dose curve; tested in HEK293 cells; also: potency is read from the fitted curve at half-maximal effect; nearly all actives have a fitted effect of over 50% in size
# Marburg entry inh: inhibitors of Marburg virus binding or cell entry. Marburg virus pseudotyped entry inhibition, cell reporter. hit rate 1.8% among 300,000. Potency, µM (titrated, usually from 37.8 µM), inactives show at the top dose activity change, negative = inhibition, usual class: inhibitors; calls by dose curve; tested in HEK293 cells; also: potency is read from the fitted curve at half-maximal effect
# FMDV inh: blocks foot and mouth disease virus; FMDV antiviral cell-based qHTS; Potency, µM (top dose mostly 57.9 µM), inactives show at the top dose activity change, negative = inhibition, actives largely listed as inhibitors; hit rate 1.2% among 410,000; calls by dose curve; tested in HEK293T cells; also: read-out not given here; potency is read from the fitted curve at half-maximal effect; nearly all actives have a fitted effect of over 45% in size
# Vaccinia mCherry: inhibitors of vaccinia virus infection (mCherry reporter signal); hit rate 0.63% among 310,000; Potency, µM (series often up to 36.5 µM), for inactives: at the top dose activity change, negative = inhibition, actives largely listed as inhibitors; AID 720579; Vaccinia virus mCherry reporter infection, fluorescence; calls by dose curve; tested in A549 cells; also: potency is read from the fitted curve at half-maximal effect; nearly all actives have a fitted effect of over 35% in size
# Starred values were filed as active, the others as inactive; i = inactive; ? = inconclusive; . = no result shown; ! = not active in a repeat; [ ] = remark or other dose. % is scaled to controls: 0 for no effect and ±100 for the full control effect.
SMILES,HCMV inh,Vaccinia Venus,LASV entry inh,Marburg entry inh,FMDV inh,Vaccinia mCherry
CC1=NN(c2ccccc2)C(=O)/C1=C\c1cc(C)n(-c2cccnc2)c1C,-73*,-6%,?,7%,9%,i
O=C(COC(=O)CNC(=O)c1ccco1)Nc1ccc(Cl)cn1,14,6%,-19%,-1%,1%,-1%
CC(C)(C)c1ccc(C(=O)NNC(=O)c2cccc(Br)c2)cc1,-73*,.,?,?,18%,.
O=S(=O)(Nc1cc2nc3ccccc3nc2n1Cc1ccccc1)c1ccc(Cl)cc1,-91*,-4%,7.3µM*!,?,12%,i
COc1cc(/C=C/c2c([N+](=O)[O-])c(=O)n(C)c(=O)n2C)cc(OC)c1OC,-67*,-13%,?,-21%,.,-27%
CS(=O)(=O)Nc1cccc2cccnc12,29,-11%,-20%,-13%,-1%,.
Cc1cccc(OC(=O)c2nc(SCc3ccccc3F)ncc2Cl)c1,-26,-4%,19%[46.1 µM],-4%[46.1 µM],-18%,-16%
CN(Cc1cccc(-c2ccncc2)c1)C(=O)Oc1ccccc1Cl,.,-12%,.,.,20µM*,i
Cc1ccc2nc(CSc3nnc4ccccn34)cc(=O)n2c1,14,-3%,17%,11%[46.1 µM],34%,1%
CCCCNS(=O)(=O)c1ccc(NC(=O)C(Sc2ccccc2)c2ccccc2)cc1 (stereo unspecified),-69*,10µM*,9.2µM*,?,0%,?
O=C(Nc1cccn(Cc2c(Cl)cccc2Cl)c1=O)c1ccc(Cl)cc1Cl,-97*,.,-26%,-28%,?,.
Cc1ccc(S(=O)(=O)Nc2ccc(NC(=O)CN3CCCCC3)c(Cl)c2)cc1,-102*,.,21%,?,-7%,.
CC1(C)CC(=O)c2c(S(C)(=O)=O)sc(Br)c2C1,-60*,.,.,.,-25%,.
CCOc1ccc(CC(=O)Nc2nnc3n2CCS3)cc1,-61*,3%,-9%[46.1 µM],.,16%,-3%
CCOC(=O)SC1=N/C(=C\c2ccc(N(C)C)cc2)C(=O)S1,54,.,?,-1%,11%,.
Cc1ccc(/C=N/NC(=O)CSc2nc3ccccc3c(=O)n2-c2ccccc2)s1,10,-3%,2%,5%,-2%,-10%
Cc1ccc(CNC(=O)CN2N=C(c3ccccc3)CCC2=O)cc1,12,-6%,-6%[46.1 µM],.,-22%,-11%
O=C(CCCOc1ccccc1)Nc1ccc(Cl)cn1,-65*,-28%,-2%,-24%[46.1 µM],28%,?
S=C(NNc1nc(Nc2ccccc2)nc(N2CCCCC2)n1)NC1CCCCC1,-32,-9%,-6%,10µM*,-15%,-16%
CC(C)=CCN1C(=O)[C@]2(O[C@H](C)CC3=CCCC32)c2c(Br)cccc21 (stereo partly specified),.,.,.,3%[14.2 µM],.,.
CC(=O)Nc1nc2cc3c(cc2s1)OCO3,-5,3%,.,.,47%,-20%
CCOc1cccc(C(=O)Nc2nc(-c3ccc(S(=O)(=O)N4CCOCC4)cc3)cs2)c1,-13,-24%,?,-1%,18µM*,.
COc1ccc(OC)c(-c2ccc(O)c(CN3CCc4c([nH]c5ccccc45)C3)c2)c1,.,-7%,.,.,-11%,-9%
O=C(COC(=O)c1ccccc1C(=O)c1ccc(Cl)c([N+](=O)[O-])c1)NC1CCCCCC1,.,.,18µM*,4.1µM*,?,.
Cc1ccc(S(=O)(=O)C(CNC(=O)C(=O)NCCc2ccc(F)cc2)c2cccs2)cc1 (stereo unspecified),-20,-5%,-6%[46.1 µM],.,?,-10%
SMILES,HCMV inh,Vaccinia Venus,LASV entry inh,Marburg entry inh,FMDV inh,Vaccinia mCherry
COc1ccc(NC(=O)c2c(NC(=O)C(F)(F)F)sc3c2CCCCC3)cc1,-23,-2%,3.2µM*,.,-13%,-13%
COc1ccc(C(=O)c2c(-c3ccc(OC)cc3)oc3ccc(-c4ccc(OC)nc4)cc23)cc1,-11,-21%,.,.,-22%,-6%
C=COC[C@H]1CN2[C@@H](CC[C@@H](C)[C@@H]2c2ccc(Br)cc2)C(=O)O1,.,.,.,-1%[14.2 µM],.,.
COc1ccc(-c2nc(SCC(=O)Nc3ccc4c(c3)OCCO4)c(-c3ccc(C)cc3)[nH]2)cc1OC,3,-29%,?,?,-5%,-25%
Cc1ccc(CN2CCN(Cc3ccccc3)CC2)cc1,22,.,.,.,-25%,.
NC(=S)N/N=C/c1ccc(-c2cc(Cl)ccc2Cl)o1,-24,3.2µM*,?,?,2%,3.2µM*
CC(C)N(Cc1ccccc1)C(=O)C1CCCN(c2ncnc3onc(-c4ccc(F)cc4)c23)C1 (stereo unspecified),-12,-11%,-15%[46.1 µM],.,0%,-18%
CCC(=O)NC(c1cccc([N+](=O)[O-])c1)c1c(OC(C)=O)ccc2ccccc12 (stereo unspecified),33,-29%,?,?,?,.
Cc1ccc(N(CC(=O)NCC2CCCO2)S(=O)(=O)c2ccccc2)c(C)c1 (stereo unspecified),?,-25%,?,?,5%,-18%
CC1(C)Oc2cc3oc(-c4cc(O)cc(O)c4)cc3cc2CC1O (stereo unspecified),-30,-4%,.,.,11µM*,-10%
Cc1cc(C(=O)NC(Cc2c[nH]c3ccccc23)C(=O)O)c(C)o1 (stereo unspecified),36,3%,20%,0%,2%,-7%
CC(C)(C)c1ccc(/C=N/NC(=S)NCc2ccccc2)cc1,-24,-18%,0.26µM*,1%,-5%,-10%
Cc1cccc(NC(=O)NCc2ccc3[nH]c(C)cc3c2)c1,6,-11%,.,.,30%,i
CSC1=NC(C(Cl)(Cl)Cl)N=C(c2ccc(C)cc2)N1 (stereo unspecified),-71*,?,-29%,-20%[46.1 µM],-22%,-26%
O=C(Nc1ccc([N+](=O)[O-])cc1)Nc1cnccn1,-81*,.,.,.,-6%,.
